According to the supplement of paper PMC6607015:
Counter-ions that a name gives are not always drawn.

Key:
Conditions in all cases: compound concentration in added solution (µM; 5 µl added to 20 µl cells): 10; 18 h
[1] = tested on: A431; assay: LBPA endosome anti-LBPA integrated intensity (sum per cell), Z-score; higher = more LBPA staining
Summary of the method: (§1)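 Reported values are Z-scores from AcuityXpress normalisation of per-cell integrated LBPA or filipin staining. HeLa MZ or A431 cells (3,500/well in 20 µl) were seeded onto 5 µl of 10 µM compound solution in duplicate 384-well plates, incubated 18 h, fixed in 4% PFA, stained and imaged at 20×. MetaXpress segmentation measured the intensity over the whole cell or within LBPA endosomes.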

[2] = tested on: HeLa MZ; assay: as above
Summary of the method: as §1

[3] = tested on: A431; assay: whole-cell filipin (free cholesterol) integrated intensity, Z-score; higher = more cholesterol staining
Summary of the method: as §1

[4] = tested on: HeLa MZ; assay: as above
Summary of the method: as §1

[5] = tested on: A431; assay: filipin (cholesterol) integrated intensity within LBPA endosomes, Z-score; higher = more cholesterol in LBPA endosomes
Summary of the method: as §1

[6] = tested on: HeLa MZ; assay: as above
Summary of the method: as §1

| SMILES | LBPA endosome anti-LBPA integrated intensity (z-score) [1] | LBPA endosome anti-LBPA integrated intensity (z-score) [2] | whole-cell filipin (z-score) [3] | whole-cell filipin (z-score) [4] | filipin (z-score) [5] | filipin (z-score) [6] |
| --- | --- | --- | --- | --- | --- | --- |
| c1ccc(CN(CC2=NCCN2)c2ccccc2)cc1 [Antazoline hydrochloride] | -0.107 | 0.686 | -0.0849 | 0.249 | -0.0343 | 0.301 |
| CN(C)CCC=C1c2ccccc2COc2ccccc21 [Doxepin hydrochloride] | 1.38 | 1.22 | 1.29 | -0.0249 | 1.62 | 1.18 |
| CNC(=C[N+](=O)[O-])NCCSCc1csc(CN(C)C)n1 [Nizatidine] | -0.247 | -0.223 | 0.149 | -0.639 | -0.347 | -0.405 |
| CCOC(=O)C(C)(C)Oc1ccc(Cl)cc1 [Clofibrate] | -0.34 | -0.523 | -0.116 | -0.429 | -0.352 | -0.657 |
| CCC(=O)OCC(=O)[C@@]1(OC(=O)CC)[C@H](C)C[C@H]2[C@H]3[C@H]([C@@H](O)C[C@@]21C)[C@@]1(C)C=CC(=O)C=C1C[C@H]3Cl [Alclometasone dipropionate] | -0.24 | 0.1 | -0.316 | -0.125 | -0.325 | -0.277 |
| CN(C)CCC(c1ccccc1)c1ccccn1 (stereo not given) [Pheniramine maleate] | -0.513 | 0.0628 | -0.745 | -0.51 | -0.53 | -0.436 |
| Cn1ccnc1S [Methimazole] | -0.549 | -0.811 | -0.397 | -0.237 | -0.496 | -0.58 |
| CNC(=O)c1c(I)c(C(=O)NCC(=O)Nc2c(I)c(C(=O)O)c(I)c(C(=O)NCCO)c2I)c(I)c(N(C)C(C)=O)c1I [Ioxaglic acid] | -0.421 | -0.394 | -0.282 | -0.455 | -0.384 | -0.571 |
| CC1(C)OC(=O)NC1=O [Dimethadione] | -0.345 | 0.802 | -0.303 | -0.0416 | -0.341 | -0.341 |
| C[C@]12CC[C@@H]3c4ccc(O)cc4C[C@@H](CCCCCCCCC[S+]([O-])CCCC(F)(F)C(F)(F)F)[C@H]3[C@@H]1CC[C@@H]2O (stereo not given in full) [Fulvestrant] | 1.44 | 1.71 | 1.52 | 1.48 | 1.64 | 2.16 |
| S=c1[nH]cnc2nc[nH]c12 [Mercaptopurine] | -0.731 | -1.06 | -0.622 | -1.37 | -0.742 | -0.984 |
| COc1ccc2[nH]cc(CCNC(C)=O)c2c1 [Melatonin] | -0.518 | 0.193 | -0.621 | -0.435 | -0.528 | -0.543 |
| Cc1ncc([N+](=O)[O-])n1CCO [Metronidazole] | -0.639 | -1.28 | -1.11 | -0.583 | -0.459 | -0.544 |
| COc1cc(C)c(/C=C/C(C)=C/C=C/C(C)=C/C(=O)O)c(C)c1C [Acitretin] | -0.624 | -0.537 | 0.514 | 0.218 | -0.413 | -0.258 |
| Cc1scc2c1N(C(=O)CN1CCN(C)CC1)c1ccccc1NC2=O [Telenzepine dihydrochloride] | -0.645 | 0.0897 | -0.931 | -0.897 | -0.595 | -0.401 |
| CN1CCc2cccc3c2[C@H]1Cc1ccc(O)c(O)c1-3 [R(-) Apomorphine hydrochloride hemihydrate] | 2.19 | 0.867 | -0.55 | -1.57 | 0.31 | -0.107 |
| CCCCC(O)c1ccccc1 (stereo not given) [Fenipentol] | -0.545 | -0.11 | -0.922 | -0.426 | -0.553 | -0.613 |
| CCC(C)(CN(C)C)OC(=O)c1ccccc1 (stereo not given) [Amyleine hydrochloride] | -0.517 | 0.00392 | -0.884 | -0.337 | -0.528 | -0.471 |
| O=C1CCc2ccc(OCCCCN3CCN(c4cccc(Cl)c4Cl)CC3)cc2N1 [Aripiprazole] | 3.32 | 2.8 | 2.88 | 2.45 | 3.23 | 4.07 |
| C#CCN(C)Cc1ccccc1 [Pargyline hydrochloride] | -0.443 | -0.371 | -0.77 | -0.65 | -0.469 | -0.441 |
| Cn1c(=O)c2c(ncn2CC2OCCO2)n(C)c1=O [Doxofylline] | -0.341 | 0.313 | -0.207 | -0.159 | -0.416 | -0.528 |
| COc1ccc2cc([C@@H](C)C(=O)O)ccc2c1 [(R) -Naproxen sodium salt] | -0.646 | -1.68 | -0.677 | -0.633 | -0.535 | -0.58 |
| CCOC(=O)C1=C(C)NC(C)=C(C(=O)OC)C1c1cccc(Cl)c1Cl (stereo not given) [Felodipine] | -0.574 | -0.618 | -0.869 | -0.774 | -0.49 | -0.476 |
| OC(CCCN1CCCCC1)(c1ccccc1)c1ccccc1 [Diphenidol hydrochloride] | -0.218 | 0.517 | -0.613 | -0.594 | -0.133 | -0.0129 |
| O=C(OCC(O)CO)c1ccccc1Nc1ccnc2cc(Cl)ccc12 (stereo not given) [Glafenine hydrochloride] | 0.592 | 1.9 | -1 | -1.18 | -0.297 | 0.0497 |

| SMILES | LBPA endosome anti-LBPA integrated intensity (z-score) [1] | LBPA endosome anti-LBPA integrated intensity (z-score) [2] | whole-cell filipin (z-score) [3] | whole-cell filipin (z-score) [4] | filipin (z-score) [5] | filipin (z-score) [6] |
| --- | --- | --- | --- | --- | --- | --- |
| CCCCN(CCCC)CCCOC(=O)c1ccc(N)cc1 [Butacaine] | 1.72 | 1.93 | -0.324 | -0.451 | 0.0505 | 0.307 |
| CCCCOc1cc(C(=O)NCCN(CC)CC)c2ccccc2n1 [Dibucaine] | 2.05 | 2.71 | 2.14 | 1.5 | 2.29 | 2.2 |
| C[C@@H]1C[C@H]2[C@@H]3C[C@H](F)C4=CC(=O)C=C[C@]4(C)[C@@]3(Cl)[C@@H](O)C[C@]2(C)[C@H]1C(=O)COC(=O)C(C)(C)C [Clocortolone pivalate] | -0.276 | -1.1 | -0.183 | -0.473 | -0.253 | -0.536 |
| CN(C(=O)C(Cl)Cl)c1ccc(OC(=O)c2ccco2)cc1 [Diloxanide furoate] | -0.565 | -0.529 | -0.629 | -0.7 | -0.498 | -0.517 |
| COc1ccc(-c2ccc(=N)n(CCCC(=O)O)n2)cc1 [Gabazine bromide] | -0.561 | -0.0518 | -0.811 | -0.576 | -0.574 | -0.549 |
| Clc1ccc(CCC(Cn2ccnc2)Sc2c(Cl)cccc2Cl)cc1 (stereo not given) [Butoconazole nitrate] | 1.95 | 2.23 | 1.71 | 2.17 | 2.22 | 2.14 |
| O=C(O)c1ccccc1OP(=O)(O)O [Fosfosal] | -0.256 | 0.942 | -0.159 | 0.251 | -0.274 | -0.0166 |
| OCCN1CCN(CC/C=C2/c3ccccc3Sc3ccc(Cl)cc32)CC1 [Zuclopenthixol hydrochloride] | 3.18 | 1.68 | 0.421 | 0.439 | 2.79 | 2.86 |
| CCCCC[C@H](O)/C=C/[C@H]1[C@H](O)CC(=O)[C@@H]1CCCCCCC(=O)O [Alprostadil] | -0.322 | -0.486 | 0.113 | -0.324 | -0.323 | -0.34 |
| COC(=O)CCc1ccc(OCC(O)CNC(C)C)cc1 (stereo not given) [Esmolol hydrochloride] | -0.258 | -0.524 | -0.179 | 0.319 | -0.36 | -0.273 |
| C[C@@]1(O)CCOC(=O)C1 [Mevalonic-D, L acid lactone] | -0.324 | -0.057 | -0.441 | 0.0668 | -0.408 | -0.457 |
| Cc1cc(C)nc(NS(=O)(=O)c2ccc(N)cc2)n1 [Sulfamethazine sodium salt] | -0.34 | 0.511 | 0.128 | -0.158 | -0.422 | -0.588 |
| CO[C@@H]1[C@@H](OC(N)=O)[C@@H](O)[C@H](Oc2ccc3c(O)c(NC(=O)c4ccc(O)c(CC=C(C)C)c4)c(=O)oc3c2C)OC1(C)C [Novobiocin sodium salt] | -0.507 | -0.477 | -0.352 | -0.602 | -0.469 | -0.462 |
| Cc1c(C)c2c(c(C)c1O)CCC(C)(C(=O)O)O2 (stereo not given) [Trolox] | -0.472 | 0.342 | -0.624 | 0.128 | -0.552 | -0.401 |
| CCc1ccc(CCOc2ccc(CC3SC(=O)NC3=O)cc2)nc1 (stereo not given) [Pioglitazone] | -0.492 | -0.449 | -0.697 | -0.748 | -0.5 | -0.629 |
| Nc1nc(=O)c2nc(CNc3ccc(C(=O)N[C@@H](CCC(=O)O)C(=O)O)cc3)cnc2[nH]1 [Folic acid] | -0.628 | -1.15 | -0.811 | -0.635 | -0.597 | -0.671 |
| Cc1onc(-c2ccccc2)c1C(=O)N[C@@H]1C(=O)N2[C@@H]1SC(C)(C)[C@@H]2C(=O)O [Oxacillin sodium] | -0.391 | 0.32 | -0.277 | -0.0335 | -0.382 | -0.445 |
| OCc1cc(C(O)CNCCCCCCOCCCCc2ccccc2)ccc1O (stereo not given) [Salmeterol] | 2.65 | 2.85 | 3.59 | 2.48 | 1.61 | 2.18 |
| Cc1cccc(C)c1NC(=O)CN1CCN(CCCC(c2ccc(F)cc2)c2ccc(F)cc2)CC1 [Lidoflazine] | 3.2 | 1.66 | 1.3 | 0.566 | 2.57 | 2.52 |
| CC(C(=O)O)c1ccc2c(c1)Cc1cccnc1O2 (stereo not given) [Pranoprofen] | -0.52 | -0.228 | -0.251 | -0.607 | -0.527 | -0.553 |
| C[N+](C)(C)CCOC(N)=O [Carbachol] | -0.538 | -0.848 | -0.548 | -0.381 | -0.44 | -0.42 |
| CN(C)CCCN1c2ccccc2Sc2ccccc21 [Promazine hydrochloride] | 2.06 | 2.59 | 1.2 | -0.208 | 1.35 | 1.31 |
| Nc1ccc(S(=O)(=O)Nc2cnc3ccccc3n2)cc1 [Sulfaquinoxaline sodium salt] | -0.491 | -0.359 | -0.235 | -0.279 | -0.43 | -0.432 |
| CN(C)CCCN1c2ccccc2CCc2ccc(Cl)cc21 [Clomipramine hydrochloride] | 3.59 | 1.91 | 1.1 | -0.141 | 2.35 | 1.89 |
| Nc1ncnc2c1ncn2[C@@H]1O[C@H](CO)[C@@H](O)[C@@H]1O [Vidarabine] | -0.521 | 0.0226 | -0.393 | 0.669 | -0.496 | -0.54 |
